Mtb betalactam: beta-lactam sensitization of Mtb H37Rv. inhibition, % at 25 µM. M. tuberculosis H37Rv growth with meropenem, percent inhibition. AID 434955. 0.27% of 330,000 active; call rule not given here;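 note: growth measured after seven days incubation then overnight dye step; 0% = bacteria only wells and 100% = bacteria with antibiotic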
Sa ugtP lethal: kills S. aureus RN4220 lacking UgtP. growth inhibition, % (test concentration not listed). S. aureus RN4220 ugtP deletion, OD600 growth, 16 h. 0.54% of 330,000 active; in the data active = growth inhibition above about 68%;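 note: plate controls were untreated wells for no effect and antibiotic for full effect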
Mtb hypoxia rep: inhibitors of hypoxia-regulated fluorescent reporter in Mycobacterium tuberculosis; M. tuberculosis hypoxia-regulated fluorescent reporter, fluorescence; fluorescence inhibition, % (test concentration not listed); 0.1% of 300,000 active; in the data active = fluorescence inhibition mostly above about 23%, no sharp cut-off; inactive = mostly below about 17%
RN4220 kill: kills Staphylococcus aureus RN4220; S. aureus RN4220 growth, OD600, 16 h; inhibition, % (test concentration not listed); 0.33% of 330,000 active; AID 1259311; in the data active = inhibition above about 85%;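 note: plate controls were untreated cells for no effect and reference antibiotic for full effect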
SSB-PriA inh: blocks PriA binding to SSB C-terminal tail | AlphaScreen SSBct-PriA binding, biotinylated peptide | inhibition, % at 33 µM | 0.6% of 430,000 active | AID 1272365; in the data active = inhibition mostly above about 37%, no sharp cut-off; inactive = mostly below about 20%;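 note: plate controls were negative control peptide for no effect and reference peptide for full effect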
Active calls of the source: *; ? = inconclusive; · = not tested or not shown; ! = repeats disagree. Hits are enriched below; roughly 1% of the tested compounds scored in any of these assays.

SMILES	Mtb betalactam	Sa ugtP lethal	Mtb hypoxia rep	RN4220 kill	SSB-PriA inh
O=C(NCCN1CCO[C@H](c2ccccc2)C1)C1CC1	·	·	·	·	-15
Cc1ccc(C(O)=C2C(=O)C(=O)N(Cc3ccco3)[C@@H]2c2ccc(OCc3ccccc3)cc2)cc1F	·	·	·	·	-11
Cc1ccc(-n2nc(C)c3c(C)c(CCC(=O)NCc4ccco4)c(C)nc32)cc1	4	11	8	-3	96*
COc1ccc(S(=O)(=O)Nc2ccc3c(c2)N(C(=O)C2CC2)CC3)cc1Cl	·	·	·	·	-2
Oc1ccccc1-c1ccn[nH]1	0	1	8	3	9
Cc1nc2cc(NC(=O)c3ccc(S(=O)(=O)N(C)CC4CCCO4)cc3)ccc2s1 (stereo not given)	·	·	·	·	0
O=C(COc1ccccc1)Nc1nc2c(s1)-c1cccc3cccc-2c13	·	·	·	·	42*
Cc1ccc(-n2c(C)cc(C(=O)NS(=O)(=O)c3ccc(C)cc3)c2C)cc1	-6	98*	17	2	6
CCCCOc1ccc(CN2CCCCC2)cc1	1	4	-5	6	-6
O=C(/C=C/c1ccc([N+](=O)[O-])s1)NNC(=O)c1ccc(S(=O)(=O)N2CCCCCC2)cc1	·	·	·	·	-3
CC(=NNc1ccc(S(=O)(=O)N2CCOCC2)cc1[N+](=O)[O-])C(C)C	·	5	9	12	46*
COC(=O)c1c(N=CNOCc2ccc(Cl)cc2)sc2c1CCN(c1ncc(C(F)(F)F)cc1Cl)C2	·	·	·	·	-5
Cc1ccc(S(=O)(=O)NC(=O)c2cc(C)n(C3CC3)c2C)cc1	-2	3	13	4	6
COc1ccccc1N1CCN(Cc2ccc(OC)c(OC)c2OC)CC1	4	8	9	6	-11
COc1ccc(OCc2nc(C#N)c(N3CCCC3)o2)cc1	·	·	·	·	80*
O=C(NCCn1ccnc1-c1ncccn1)c1ccc2c(c1)OCO2	·	·	·	·	93*
CCOc1ccc2oc(C(=O)OCC(=O)NC3CCCCC3)c(C)c2c1	19	11	32*	-1	-8
O=C(c1csc(NS(=O)(=O)c2ccccc2)n1)N1CCN(c2ccccc2F)CC1	·	·	·	·	-1
O=C(NC1CCN(c2nc(-c3cccnc3)cs2)CC1)c1ccc2ncsc2c1	·	·	·	·	-13
Cn1nc2c(c1NC(=O)C1CCCN(S(=O)(=O)c3cccs3)C1)CCC2 (stereo not given)	·	·	·	·	-6
COc1ccc2c(c1O)C(=O)c1ccccc1C2=O	-6	·	·	·	·
Oc1ccc(Cc2ccc(O)c3ncccc23)c2cccnc12	·	·	·	·	72*
COc1ccc(C#Cc2c(C=O)n(C)c3ccccc23)cc1	63	100*	15	1	-30
Cc1c(N=Cc2ccccc2OC(=O)c2cc3ccccc3oc2=O)c(=O)n(-c2ccccc2)n1C	·	·	·	·	-9
c1csc(-c2nc3c4ccccc4c4ccccc4c3[nH]2)c1	4	90*	3	81	13
SMILES	Mtb betalactam	Sa ugtP lethal	Mtb hypoxia rep	RN4220 kill	SSB-PriA inh
CCOc1ccc(-c2ccc(/C=C3/C(=N)N4C(C)=CSC4=NC3=O)o2)c([N+](=O)[O-])c1	8	100*	5	11	31
CSc1ccc2nc(NC(=O)COc3ccccc3)sc2c1	·	·	·	·	-1
O=C(NCC(c1ccc(F)cc1)N1CCOCC1)c1cccc(Br)c1 (stereo not given)	-4	6	14	2	42*
CCOC(=O)C1C2COc3ccccc3C2N2C(=O)N(c3ccc(C(F)(F)F)cc3)C(=O)[C@]12C (stereo not given in full)	·	100*!	-1	101*!	·
CCCN1CCCc2cc(CCNC(=O)c3c(OC)cccc3OC)ccc21	·	·	·	·	80*
CCNC(=S)NN=C(C)c1cccc([N+](=O)[O-])c1	·	10	5	2	9
CCOC(=O)C(C(N)=NC(C)C)=C(O)c1ccccc1	·	·	·	·	-19
Clc1ccc(-c2nc3ccccc3nc2-c2ccccc2)cc1	-1	89*	6	-5	-2
O=C(Nc1nc(-c2ccccn2)cs1)c1cc(Cl)ccn1	·	·	·	·	99*
CCOc1ccc(NC(=O)CSc2ncc(-c3ccc(F)cc3)n2Cc2ccco2)cc1	-12	17	12	-13	43*
O=C(CSc1ccc(-c2ccccn2)nn1)NCc1ccccc1	0	2	15	3	50*!
COc1ccccc1C(=O)Nc1ccc(C)cc1C(=O)c1ccccc1	82	93*	11	-3	-6
COc1ccc(C(=O)/C=C2/C(=O)Nc3ccccc32)cc1OC	84	·	·	·	-2
NC1=C(Cl)C(=O)c2ccc(S(N)(=O)=O)cc2C1=O	·	98*	·	99*	-3
CCCN1CCCc2cc(CCNC(=O)C(=O)Nc3ccc(OC)c(Cl)c3)ccc21	·	·	·	·	37
COc1cc(NC(=O)NCC(c2ccc3c(c2)CCCN3C)N2CCCC2)cc(OC)c1 (stereo not given)	·	·	·	·	40*
O=c1oc2ccccc2n1Cc1nnc(-c2ccccc2)o1	·	·	·	·	-14
CCOc1ccc(/C=C2\SC(=S)NC2=O)cc1OC	28	88*	6	79	-3
O=C(Cc1csc(NC(=O)Nc2ccc(Cl)cc2)n1)Nc1ccccc1Oc1ccccc1	·	·	·	·	22
CCN1/C(=C/c2ccc3cccc(C)c3[n+]2CC)Sc2ccccc21	100	100*	·	100*	16
Cc1nnn(-c2nonc2N)c1C(=O)NN=Cc1cccc2ccccc12	·	·	·	·	-5
O=C1CC(c2ccccc2)=NN1c1ccccc1	·	3	6	2	6
CCc1cc(=O)[nH]c(-n2nc(C)cc2NC(=O)COC)n1	·	·	·	·	39*
Cc1cc(OCCn2cc(C(N)=NO)c3ccccc32)ccc1Cl	·	·	·	·	21
COc1ccc(C(=O)NC(=S)Nc2ccc(N3CCOCC3)cc2)cc1Cl	99	99*	18	-3	33
SMILES	Mtb betalactam	Sa ugtP lethal	Mtb hypoxia rep	RN4220 kill	SSB-PriA inh
O=C(Nc1cccc([N+](=O)[O-])c1)c1ccc(Br)cc1F	·	·	·	·	6
Oc1c(C(c2ccccn2)N2CCC(Cc3ccccc3)CC2)cc(Cl)c2cccnc12 (stereo not given)	0	88*	8	93*	4
Cn1cccc1-c1cc(C(=O)N/N=C/c2cccc(Br)c2)[nH]n1	·	·	·	·	47*
O=C(NNC(=S)Nc1ccc(Cl)c(Cl)c1)c1ccccn1	7	33	4	50	92*
CS(=O)(=O)c1ccc(C(O)C(CF)NC(=O)C(Cl)Cl)cc1 (stereo not given)	·	100*	·	99*	·
CC(C)(C)CC(=O)NCCn1ncc2c(=O)n(Cc3cccc(F)c3)cnc21	·	·	·	·	-7
CC(=O)N1CCN(C2=NC(=O)/C(=C\c3ccc(O)c([N+](=O)[O-])c3)S2)CC1	·	·	·	·	1
O=C(Cn1ncccc1=O)NC1CCC(Oc2ccccn2)CC1 (stereo not given)	·	·	·	·	-1
Cc1cccc(-c2nc(CSc3nc4c(c(=O)[nH]3)CCC4)c(C)o2)c1	-6	2	2	6	96*
Cn1nc(CNC(=O)c2ccc(Cl)s2)cc1C1CC1	·	·	·	·	2

Screening data from PubChem.
